From paper PMC7862700, “An all-to-all approach to the identification of sequence-specific readers for epigenetic DNA modifications on cytosine” come the findings set out here.

Common to all, as to test: DAPPL (digital affinity profiling via proximity ligation, sequencing); 10 mM Tris-HCl pH 7.5, 50 mM NaCl, 1 mM DTT, 4% glycerol, room temperature, 30 min; GST-TFs on glutathione beads, 16-mer random dsDNA library, 0.1% formaldehyde crosslink after washing; high values mean tight binding
Common to all, as to conditions: protein: recombinant; tags: N-terminal GST; dsDNA, one strand shown

One experiment deals with T1, ERF (Homo sapiens, UniProt P50548 1-548).
T1 sequence: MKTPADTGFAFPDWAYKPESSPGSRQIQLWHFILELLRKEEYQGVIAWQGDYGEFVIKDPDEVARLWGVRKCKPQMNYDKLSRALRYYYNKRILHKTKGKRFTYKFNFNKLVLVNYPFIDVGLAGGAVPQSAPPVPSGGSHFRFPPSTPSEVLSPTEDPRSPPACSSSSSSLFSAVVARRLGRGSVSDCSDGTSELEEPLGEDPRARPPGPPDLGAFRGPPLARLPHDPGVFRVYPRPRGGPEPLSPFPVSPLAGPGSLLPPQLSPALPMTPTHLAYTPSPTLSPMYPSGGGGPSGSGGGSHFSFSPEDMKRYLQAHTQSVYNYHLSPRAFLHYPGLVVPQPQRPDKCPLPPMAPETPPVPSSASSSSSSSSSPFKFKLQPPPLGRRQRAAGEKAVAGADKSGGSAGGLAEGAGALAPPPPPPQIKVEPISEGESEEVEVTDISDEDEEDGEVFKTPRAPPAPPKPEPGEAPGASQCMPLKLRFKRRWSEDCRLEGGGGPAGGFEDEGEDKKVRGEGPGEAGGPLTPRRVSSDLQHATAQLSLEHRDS
In a few lines:
(§1)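 Sequencing on an Illumina NextSeq500 followed washing, crosslinking with 0.1% formaldehyde, proximity ligation (BsaI/T4 ligase, 1 h, 37 °C) and PCR amplification of pools that had been incubated for 30 min at room temperature with 200 nmole of a random double-stranded 16-mer DNA library in Tris/NaCl/DTT/glycerol buffer. Each pool held DNA-barcoded human transcription factors, expressed in yeast as GST fusions and captured on glutathione beads, plus a tag-only sample. Binding signal is a hexamer's read frequency for a factor divided by its frequency in the tag-only sample.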

For another experiment, the target named is T2, ETV3L (Homo sapiens, UniProt Q6ZN32 1-361).
T2 sequence: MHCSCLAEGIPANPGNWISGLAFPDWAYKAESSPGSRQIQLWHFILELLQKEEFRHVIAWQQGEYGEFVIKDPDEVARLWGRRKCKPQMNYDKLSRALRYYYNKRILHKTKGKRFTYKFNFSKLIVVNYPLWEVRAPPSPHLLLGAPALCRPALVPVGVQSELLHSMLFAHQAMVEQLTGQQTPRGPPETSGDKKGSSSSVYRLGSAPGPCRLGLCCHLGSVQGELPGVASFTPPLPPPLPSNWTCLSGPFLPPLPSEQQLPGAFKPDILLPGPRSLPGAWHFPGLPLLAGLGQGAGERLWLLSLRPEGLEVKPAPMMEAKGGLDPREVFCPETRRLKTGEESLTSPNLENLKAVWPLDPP
In a few lines:
as §1

The target of the next experiment is T3, ETS2 (Homo sapiens, UniProt P15036 1-469).
T3 sequence: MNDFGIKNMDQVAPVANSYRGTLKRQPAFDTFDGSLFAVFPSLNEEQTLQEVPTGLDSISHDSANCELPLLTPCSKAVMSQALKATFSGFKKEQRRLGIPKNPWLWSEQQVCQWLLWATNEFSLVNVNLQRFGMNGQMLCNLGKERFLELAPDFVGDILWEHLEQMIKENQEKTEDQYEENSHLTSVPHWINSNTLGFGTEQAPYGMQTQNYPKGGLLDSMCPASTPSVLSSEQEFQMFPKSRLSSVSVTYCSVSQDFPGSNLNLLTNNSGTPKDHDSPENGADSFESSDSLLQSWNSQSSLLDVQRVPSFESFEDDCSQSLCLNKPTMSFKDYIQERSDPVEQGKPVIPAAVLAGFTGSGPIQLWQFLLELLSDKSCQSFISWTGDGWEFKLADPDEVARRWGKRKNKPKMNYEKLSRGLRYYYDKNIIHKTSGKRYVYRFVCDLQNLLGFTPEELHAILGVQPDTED
In a few lines: as §1

For another experiment, the target named is T4, SPDEF (Homo sapiens, UniProt O95238 1-335).
T4 sequence: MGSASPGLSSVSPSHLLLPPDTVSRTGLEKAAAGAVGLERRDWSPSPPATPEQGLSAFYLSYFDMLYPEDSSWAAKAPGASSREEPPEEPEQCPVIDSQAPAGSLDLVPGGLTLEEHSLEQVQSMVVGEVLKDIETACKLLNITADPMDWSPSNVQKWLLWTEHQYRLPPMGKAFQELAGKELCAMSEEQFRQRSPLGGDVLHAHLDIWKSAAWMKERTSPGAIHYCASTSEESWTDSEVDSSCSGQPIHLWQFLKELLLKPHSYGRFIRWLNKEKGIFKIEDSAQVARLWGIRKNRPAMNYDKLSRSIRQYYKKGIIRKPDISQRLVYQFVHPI
In a few lines:
as §1

Another experiment deals with T5, ETV7 (Homo sapiens, UniProt Q9Y603 1-341).
T5 sequence: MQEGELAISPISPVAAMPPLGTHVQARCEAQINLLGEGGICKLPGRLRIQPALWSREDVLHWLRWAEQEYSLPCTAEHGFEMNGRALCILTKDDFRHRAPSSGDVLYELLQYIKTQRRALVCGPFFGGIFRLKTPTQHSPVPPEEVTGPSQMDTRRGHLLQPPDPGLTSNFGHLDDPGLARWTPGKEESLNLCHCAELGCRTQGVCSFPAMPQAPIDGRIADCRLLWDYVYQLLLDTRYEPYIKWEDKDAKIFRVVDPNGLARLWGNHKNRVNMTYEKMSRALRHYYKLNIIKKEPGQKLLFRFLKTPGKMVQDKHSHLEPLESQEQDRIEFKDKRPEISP
In a few lines: as §1

The next experiment addresses T6, ELF5 (Homo sapiens, UniProt Q9UKW6-2 1-255).
T6 sequence: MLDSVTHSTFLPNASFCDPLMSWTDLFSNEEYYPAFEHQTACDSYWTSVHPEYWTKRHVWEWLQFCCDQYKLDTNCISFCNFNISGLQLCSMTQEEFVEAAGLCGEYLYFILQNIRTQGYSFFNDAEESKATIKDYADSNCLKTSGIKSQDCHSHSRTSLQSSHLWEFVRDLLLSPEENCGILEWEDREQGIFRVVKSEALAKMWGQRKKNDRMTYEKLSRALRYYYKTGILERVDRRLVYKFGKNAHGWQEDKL
The method, boiled down:
as §1

The next experiment addresses T7, ETV3 (Homo sapiens, UniProt P41162-2 1-143).
T7 sequence: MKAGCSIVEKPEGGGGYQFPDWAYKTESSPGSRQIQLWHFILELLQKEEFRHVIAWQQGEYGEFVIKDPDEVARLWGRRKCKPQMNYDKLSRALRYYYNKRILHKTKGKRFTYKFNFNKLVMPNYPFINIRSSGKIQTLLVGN
The method, boiled down:
as §1

A further experiment deals with ETV6 (Homo sapiens, UniProt P41212 1-452). The method, boiled down: as §1
ETV6, sequence (P41212 whole entry): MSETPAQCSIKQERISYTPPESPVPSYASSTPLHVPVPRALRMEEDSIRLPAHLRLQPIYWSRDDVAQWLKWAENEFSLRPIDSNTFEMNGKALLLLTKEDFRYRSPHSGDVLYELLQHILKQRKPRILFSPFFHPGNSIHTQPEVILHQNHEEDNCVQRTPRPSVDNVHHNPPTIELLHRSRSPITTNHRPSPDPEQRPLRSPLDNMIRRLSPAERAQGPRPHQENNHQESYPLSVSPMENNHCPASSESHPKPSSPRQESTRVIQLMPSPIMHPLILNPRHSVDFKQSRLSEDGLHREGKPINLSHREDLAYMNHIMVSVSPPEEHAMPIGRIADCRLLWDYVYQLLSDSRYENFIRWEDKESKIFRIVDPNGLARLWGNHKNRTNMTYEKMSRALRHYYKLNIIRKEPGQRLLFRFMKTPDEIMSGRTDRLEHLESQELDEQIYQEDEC

Take ACTGCG: the binding signal with ERF is 1.26 fold enrichment (6-mer frequency, TF over GST control); with ETV3L, 1.26 fold enrichment (6-mer frequency, TF over GST control); in the experiment with ETS2, 1.35 fold enrichment (6-mer frequency, TF over GST control); with SPDEF it was 1.24 fold enrichment (6-mer frequency, TF over GST control); in the experiment with ETV7, 1.21 fold enrichment (6-mer frequency, TF over GST control); in the experiment with ELF5, 1.25 fold enrichment (6-mer frequency, TF over GST control). Also, the binding signal was 1.25 fold enrichment (6-mer frequency, TF over GST control) in the experiment with ETV3 and 1.18 fold enrichment (6-mer frequency, TF over GST control) with ETV6.
In the case of CCGACG, the binding signal is 1.32 fold enrichment (6-mer frequency, TF over GST control) in the experiment with ERF; 1.23 fold enrichment (6-mer frequency, TF over GST control) with ETV3L; 1.33 fold enrichment (6-mer frequency, TF over GST control) with ETS2; 1.19 fold enrichment (6-mer frequency, TF over GST control) in the experiment with SPDEF; 1.34 fold enrichment (6-mer frequency, TF over GST control) with ETV7; 1.28 fold enrichment (6-mer frequency, TF over GST control) with ELF5. In addition, the binding signal is 1.16 fold enrichment (6-mer frequency, TF over GST control) with ETV3 and 1.31 fold enrichment (6-mer frequency, TF over GST control) with ETV6.
Turning to CCTCTC, the binding signal is 1.4 fold enrichment (6-mer frequency, TF over GST control) with ERF; 1.41 fold enrichment (6-mer frequency, TF over GST control) in the experiment with ETV3L; 1.34 fold enrichment (6-mer frequency, TF over GST control) with ETS2; 1.39 fold enrichment (6-mer frequency, TF over GST control) in the experiment with SPDEF; 1.44 fold enrichment (6-mer frequency, TF over GST control) with ETV7; 1.41 fold enrichment (6-mer frequency, TF over GST control) with ELF5. The binding signal in the experiment with ETV3 is 1.44 fold enrichment (6-mer frequency, TF over GST control); with ETV6, 1.5 fold enrichment (6-mer frequency, TF over GST control).
Take CGCCCC: the binding signal with ERF is 1.28 fold enrichment (6-mer frequency, TF over GST control); with ETV3L, 1.31 fold enrichment (6-mer frequency, TF over GST control); with ETS2 it was 1.05 fold enrichment (6-mer frequency, TF over GST control); with SPDEF it was 1.18 fold enrichment (6-mer frequency, TF over GST control); with ETV7 it was 1.2 fold enrichment (6-mer frequency, TF over GST control); with ELF5 it was 1.1 fold enrichment (6-mer frequency, TF over GST control). In addition, the binding signal with ETV3 is 1.16 fold enrichment (6-mer frequency, TF over GST control); in the experiment with ETV6, 1.19 fold enrichment (6-mer frequency, TF over GST control).
On to CTGGGT, for which the binding signal is 1.07 fold enrichment (6-mer frequency, TF over GST control) in the experiment with ERF; 1.18 fold enrichment (6-mer frequency, TF over GST control) in the experiment with ETV3L; 1.09 fold enrichment (6-mer frequency, TF over GST control) with ETS2; 1.08 fold enrichment (6-mer frequency, TF over GST control) with SPDEF; 1.1 fold enrichment (6-mer frequency, TF over GST control) with ETV7; 1.07 fold enrichment (6-mer frequency, TF over GST control) with ELF5. The binding signal is 1.07 fold enrichment (6-mer frequency, TF over GST control) with ETV3 and 1.09 fold enrichment (6-mer frequency, TF over GST control) in the experiment with ETV6.
For TATTGC, the binding signal is 1.31 fold enrichment (6-mer frequency, TF over GST control) with ERF; 1.4 fold enrichment (6-mer frequency, TF over GST control) with ETV3L; 1.36 fold enrichment (6-mer frequency, TF over GST control) with ETS2; 1.31 fold enrichment (6-mer frequency, TF over GST control) with SPDEF; 1.36 fold enrichment (6-mer frequency, TF over GST control) in the experiment with ETV7; 1.27 fold enrichment (6-mer frequency, TF over GST control) with ELF5. In addition, the binding signal with ETV3 was 1.41 fold enrichment (6-mer frequency, TF over GST control); with ETV6, 1.38 fold enrichment (6-mer frequency, TF over GST control).
